# A number with no mark means an inactive call. The rule behind the calls is not given here.
# System: HIV-1 nucleocapsid protein NCp7 (binding to TG oligonucleotide)
# Assay: HIV Nucleocapsid (AID 346);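 note: potency is for inhibitors that block NC binding and lower polarization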
# Conditions: HIV-1 NC / fluorescein-TGTGTGTG probe, fluorescence polarization
# Method in brief: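 Reagents dispensed (10 nM TG4xF, 100 nM HIV-1 NC), plates spun, compounds pin-transferred, then incubated 1 hr at room temperature before FP imaging. Buffer: Hepes pH 7.5, 250mM NaCl, 1uM ZnCl2, 100 uM TCEP, 5 mM 2-mercaptoethanol.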
# Potency is the fitted concentration of half-maximal effect.
row,SMILES,Potency
1,O=C(c1ccco1)N1CCC[C@@]2(CCN(c3ccncc3)C2)C1,> 20 µM
2,Cc1noc(C)c1C(=O)N1CCC2(CC1)CCN(c1ccncc1)CC2,> 20 µM
3,COc1ccc(CNc2ccnc(-c3ccoc3)n2)c(OC)c1,> 20 µM
4,CN(C)c1ncc2nc(-c3cccs3)c(=O)n(Cc3cccs3)c2n1,> 4 µM
5,Cc1noc(C)c1C(=O)N1CCC[C@@]2(CCN(c3ccccn3)C2)C1,> 20 µM
6,CN(Cc1ccco1)c1ccnc(-c2cccc(NS(C)(=O)=O)c2)n1,> 20 µM
7,COc1cccc(Nc2ncc3nc(C)c(=O)n(C[C@H]4CCCO4)c3n2)c1,> 20 µM
8,CN(C)c1ncc2nc(-c3ccc(F)cc3)c(=O)n(CCC#N)c2n1,> 4 µM
9,COc1ccc(NC(=O)N2CCCC3(CCN(C(=O)c4ccco4)CC3)C2)cc1,> 20 µM
10,O=C(Nc1cccc(F)c1)N1CC[C@@]2(CCCNC2)C1,> 20 µM
11,O=C(c1csnn1)N1CCC2(CC1)CN(C(c1ccccc1)c1ccccc1)C2,> 20 µM
12,O=C(c1ccco1)N1CCC2(CC1)CN(Cc1cc(C(F)(F)F)cc(C(F)(F)F)c1)C2,> 20 µM
13,O=C(Nc1ccccc1)N1CCCC2(CCN(C(=O)c3csnn3)CC2)C1,> 20 µM
14,CN(C)c1ncc2nc(-c3ccc(F)cc3)c(=O)n(C)c2n1,> 20 µM
15,COc1ccc2[nH]cc(CCNc3ncncc3-c3ccccc3Cl)c2c1,> 20 µM
16,COC(=O)N1CCC2(CC1)CN(c1ccc(-c3ccccc3)cc1)C2,> 20 µM
17,O=c1c(-c2ccc(F)cc2)nc2cnc(N3CCNCC3)nc2n1C1CC1,> 20 µM
18,COc1cccc(-c2nccc(NCc3ccccc3)n2)c1,> 20 µM
19,Cn1c(=O)cnc2cnc(OCc3ccccc3)nc21,> 20 µM
20,COCCNc1cc(-c2ccccc2C)ncn1,> 20 µM

row,SMILES,Potency
1,COC(=O)N1CCC2(CC1)CN(C(c1ccccc1)c1ccccc1)C2,> 20 µM
2,CN(Cc1ccco1)c1cc(-c2ccc3c(c2)OCO3)ncn1,> 20 µM
3,N#Cc1cccc(NC(=O)N2CCCC3(CCN(S(=O)(=O)c4ccccc4)CC3)C2)c1,> 20 µM
4,c1cncc(CNc2ncncc2-c2ccoc2)c1,> 20 µM
5,O=c1c(-c2cccs2)nc2cncnc2n1Cc1ccc(F)cc1,> 20 µM
6,COc1ccc(C(=O)N2CCC3(CC2)CN(c2ccccc2)C3)cc1,> 20 µM
7,COCC(=O)N1CCC2(CC1)CCN(C(=O)NC(C)C)CC2,> 20 µM
8,Cc1cnc(CNc2ncnc3ccc(-c4ccc5c(c4)OCO5)cc23)cn1,> 20 µM
9,COc1ccc(-n2c(=O)c(-c3ccccc3)nc3cnc(N4CCOCC4)nc32)cc1,> 20 µM
10,Cc1cnc(CNc2cc(-c3ccccc3CN(C)C)ncn2)cn1,> 20 µM
11,N#Cc1cccc(NC(=O)N2CC[C@@]3(CCCN(C(=O)c4ccncc4)C3)C2)c1,> 20 µM
12,Cc1noc(C)c1-c1cc(Nc2ccc(F)cc2)ncn1,> 20 µM
13,CC(=O)N1CCC2(CC1)CN(c1ccncc1)C2,> 20 µM
14,O=C(c1cccc(F)c1)N1CCC2(CC1)CN(c1ccncc1)C2,> 20 µM
15,CN1CCN(c2ncc3nc(CCc4ccccc4)c(=O)n(C)c3n2)CC1,> 20 µM
16,FC(F)(F)c1ccccc1-c1ccc2ncnc(NCc3cccnc3)c2c1,> 20 µM
17,Cc1nc2cnc(Oc3ccccc3)nc2n(CCC#N)c1=O,> 20 µM
18,Cc1cccc(CNc2ccnc(-c3cccc(NS(C)(=O)=O)c3)n2)c1,> 20 µM
19,COc1ccccc1-c1ccc2ncnc(N3CCNCC3)c2c1,> 20 µM

# — PubChem BioAssay (NCATS)
